In PubChem BioAssay (NCI):
About 79,000 compounds went through this panel and 15% of them were active in at least one assay; those are over-represented in the sample as a whole. Active and inactive are the calls of the source. Cut-off read from the data, not from the text of the source: active = growth inhibition above about 70%; inactive = the rest.

Tests used:
[1] = NCI Yeast Anticancer Drug Screen. Data for the wt2 strain (AID 169);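 note: 0% = growth of vehicle-treated yeast cultures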; conditions: S. cerevisiae wt2 strain growth inhibition, hits give high values
Method in brief: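 Compound exposure of yeast; growth compared with vehicle controls; inhibition reported.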

[2] = NCI Yeast Anticancer Drug Screen. Data for the mlh1 strain (AID 171);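 note: 0% = growth of vehicle-treated control cultures of the same strain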; conditions: S. cerevisiae mlh1 strain growth inhibition, hits give high values
Method in brief: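 Compounds are applied to a genetically altered yeast strain, and its growth is compared with that of vehicle-treated cultures to give percent inhibition.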

[3] = NCI Yeast Anticancer Drug Screen. Data for the sgs1 strain (AID 173);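 note: 0% = growth of vehicle-only control cultures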; conditions: S. cerevisiae sgs1 mutant, hits give high values
Method in brief: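 Compounds applied to genetically altered yeast; growth compared with vehicle-treated cultures to give % inhibition.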

[4] = NCI Yeast Anticancer Drug Screen. Data for the mlh1 rad18 strain (AID 175); conditions: S. cerevisiae mlh1 rad18 strain growth inhibition, hits give high values
Method in brief: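 Cells of a genetically altered yeast strain, deficient in DNA damage repair, were treated with compound. Their growth was then compared with that of vehicle-treated cultures to give inhibition.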

[5] = NCI Yeast Anticancer Drug Screen. Data for the rad18 strain (AID 177); conditions: S. cerevisiae rad18 mutant growth inhibition, hits give high values
Method in brief: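 Compounds are applied to a repair-deficient yeast strain, and growth is compared with that of vehicle-treated cultures to give percent inhibition.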

[6] = NCI Yeast Anticancer Drug Screen. Data for the rad52 strain (AID 147);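 note: 0% = growth of vehicle-treated control cultures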; conditions: S. cerevisiae rad52 mutant growth inhibition, hits give high values
Method in brief: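 DNA repair-defective yeast; compound exposure; growth scored against vehicle controls.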

[7] = NCI Yeast Anticancer Drug Screen. Data for the wt1 strain (AID 149);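 note: 0% = growth of vehicle-treated wt1 cultures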; conditions: S. cerevisiae wt1 strain (SPY 50644) growth inhibition, hits give high values
Method in brief: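 Vehicle-normalised growth inhibition; strain wt1; compound exposure.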

[8] = NCI Yeast Anticancer Drug Screen. Data for the rad50EPP+ strain (AID 151);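 note: 0% = growth of vehicle-treated control cultures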; conditions: S. cerevisiae rad50 mutant strain, hits give high values
Method in brief: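 rad50EPP+ yeast treated with test compounds. Readout: growth vs vehicle control.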

[9] = NCI Yeast Anticancer Drug Screen. Data for the mgt1 strain (AID 153); conditions: S. cerevisiae mgt1 mutant growth inhibition, hits give high values
Method in brief: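 Growth inhibition relative to vehicle controls was scored for the mgt1 yeast strain after compound exposure.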

[10] = NCI Yeast Anticancer Drug Screen. Data for the rad50 strain (AID 155);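 note: 0% = growth of vehicle-only cultures of the same strain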; conditions: S. cerevisiae rad50 strain growth inhibition, hits give high values
Method in brief: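 A DNA repair-deficient yeast mutant serves as the test organism; compound-induced growth inhibition is calculated against vehicle-treated cells.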

[11] = NCI Yeast Anticancer Drug Screen. Data for the mec2-1 strain (AID 157); conditions: S. cerevisiae mec2-1 strain, hits give high values
Method in brief: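 Growth inhibition is read against vehicle-treated controls after compound exposure of the mec2-1 yeast strain, which is defective in DNA damage repair or cell cycle control.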

[12] = NCI Yeast Anticancer Drug Screen. Data for the rad14 strain (AID 159);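 note: 0% = growth of vehicle-treated control cultures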; conditions: S. cerevisiae rad14 strain growth inhibition, hits give high values
Method in brief: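 Vehicle-treated cultures served as the baseline for growth inhibition of a DNA repair-mutant yeast strain exposed to each compound.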

[13] = NCI Yeast Anticancer Drug Screen. Data for the sgs1 mgt1 strain (AID 161);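 note: 0% = growth of cultures given vehicle only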; conditions: S. cerevisiae sgs1 mgt1 strain, hits give high values
Method in brief: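 Yeast cells carrying a defined DNA-repair defect were exposed to test compounds. Growth inhibition was measured relative to vehicle-treated controls.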

[14] = NCI Yeast Anticancer Drug Screen. Data for the CLN2oe strain (AID 163);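 note: 0% = growth of vehicle-only control cultures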; conditions: S. cerevisiae CLN2oe strain, hits give high values
Method in brief: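 Compound-treated yeast; growth vs vehicle ctrl = % inhibition. Genetically altered strain (cell-cycle control).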

[15] = NCI Yeast Anticancer Drug Screen. Data for the cln2 rad14 strain (AID 165);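 note: 0% = growth equal to vehicle treated cultures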; conditions: S. cerevisiae cln2 rad14 strain, hits give high values
Method in brief: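 Growth inhibition, relative to vehicle-treated controls, is the read-out. The test organism is a yeast strain with defined genetic alterations, cln2 rad14.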

[16] = NCI Yeast Anticancer Drug Screen. Data for the bub3 strain (AID 167); conditions: S. cerevisiae bub3 mutant strain, hits give high values
Method in brief: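 Inhibition values come from growth of compound-treated mutant yeast normalised to vehicle-treated controls.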

[17] = at 5.0 µM (retest, dose inferred, filed as 0.5)
[18] = at 50.0 µM (retest, dose inferred, filed as 5.0)

Measured: growth inhibition

C/C(=N\O)C1CC2C=C(C#N)C1N(Cc1ccccc1)C2 (stereo unspecified)
active: [5]; at 33.0 µM 77% | [5]; at 100.0 µM 86%
inactive: [1]; at 1.2 µM -1% | [1]; at 3.7 µM -2% | [1]; at 11.0 µM -3% | [1]; at 33.0 µM -2% | [1]; at 100.0 µM -2% | [2]; at 1.2 µM -3% | [2]; at 3.7 µM 0% | [2]; at 11.0 µM 0% | [2]; at 33.0 µM 0% | [2]; at 100.0 µM 0% | [3]; at 1.2 µM 1% | [3]; at 3.7 µM 1% | [3]; at 11.0 µM 4% | [3]; at 33.0 µM 9% | [3]; at 100.0 µM 17% | [4]; [17] 0% | [4]; [18] 62% | [4]; at 50.0 µM 9% | [5]; at 1.2 µM 5% | [5]; at 3.7 µM 13% | [5]; at 11.0 µM 40%

COc1ccc2nc3cccc([N+](=O)[O-])c3c(NCCN(CCO)CCO)c2c1
active: [6]; at 1.2 µM 75% | [6]; at 3.7 µM 92% | [6]; at 11.0 µM 94% | [6]; at 33.0 µM 96% | [6]; at 100.0 µM 96% | [7]; at 33.0 µM 73% | [7]; at 100.0 µM 77% | [8]; at 33.0 µM 78% | [8]; at 100.0 µM 94% | [9]; at 33.0 µM 71% | [9]; at 100.0 µM 75% | [10]; at 3.7 µM 81% | [10]; at 11.0 µM 91% | [10]; at 33.0 µM 94% | [10]; [18] 96% | [10]; at 50.0 µM 81.2% | [10]; at 100.0 µM 94% | [11]; at 3.7 µM 82% | [11]; at 11.0 µM 95% | [11]; at 33.0 µM 97% | [11]; [18] 97% | [11]; at 50.0 µM 86.2% | [11]; at 100.0 µM 97% | [12]; at 1.2 µM 84% | [12]; at 3.7 µM 96% | [12]; at 11.0 µM 98% | [12]; at 33.0 µM 98% | [12]; at 100.0 µM 98% | [13]; [17] 78% | [13]; [18] 94% | [14]; at 100.0 µM 91% | [15]; [17] 81% | [15]; [18] 96% | [15]; at 50.0 µM 83.2% | [16]; [18] 86% | [16]; at 100.0 µM 96% | [1]; at 100.0 µM 93% | [2]; at 33.0 µM 84% | [2]; at 100.0 µM 86% | [3]; at 1.2 µM 80% | [3]; at 3.7 µM 90% | [3]; at 11.0 µM 93% | [3]; at 33.0 µM 95% | [3]; at 100.0 µM 96% | [4]; [18] 97% | [4]; at 50.0 µM 74.5% | [5]; at 1.2 µM 94% | [5]; at 3.7 µM 96% | [5]; at 11.0 µM 96% | [5]; at 33.0 µM 95% | [5]; at 100.0 µM 95%
inactive: [7]; at 1.2 µM -2% | [7]; at 3.7 µM 6% | [7]; at 11.0 µM 31% | [8]; at 1.2 µM 3% | [8]; at 3.7 µM 13% | [8]; at 11.0 µM 44% | [9]; at 1.2 µM -3% | [9]; at 3.7 µM 2% | [9]; at 11.0 µM 29% | [10]; at 1.2 µM 43% | [10]; [17] 42% | [11]; at 1.2 µM 14% | [11]; [17] 13% | [13]; at 50.0 µM 69.5% | [14]; at 1.2 µM -5% | [14]; at 3.7 µM -5% | [14]; at 11.0 µM 11% | [14]; at 33.0 µM 61% | [16]; at 1.2 µM -13% | [16]; at 3.7 µM -18% | [16]; [17] -41% | [16]; at 11.0 µM -2% | [16]; at 33.0 µM 52% | [16]; at 50.0 µM 43.6% | [1]; at 1.2 µM -2% | [1]; at 3.7 µM -1% | [1]; at 11.0 µM 11% | [1]; at 33.0 µM 53% | [2]; at 1.2 µM 5% | [2]; at 3.7 µM 25% | [2]; at 11.0 µM 61% | [4]; [17] 68%
